Source: PubChem BioAssay
Activity calls are given as the source filed them.

Assays:
[1] = optical density shifts of acrAB sulA E. coli – strain DRC41, OD650, 48 h, E. coli filamentation inducer project, primary screen (AID 1152); settings: higher = more signal, called active from +8 up or from −8 down;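 note: E. coli MC1000 strain DRC41 lacking acrAB efflux pump and sulA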
[2] = probe aLefty1 binding on compound microarray – biochemical, small-molecule microarray, 635/667 nm fluorescence, primary screen (AID 1153); settings: higher = more signal;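 note: score merges spot fluorescence with signal-to-noise ratio from the scanned slide images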
[3] = plasmodial surface anion channel blockers, osmotic lysis – cell-based, P. falciparum Indochina, OD700, 1 h, primary screen (AID 1154); settings: P. falciparum Indochina infected RBC osmotic lysis, higher = more signal, called active from +8 up or from −8 down
[4] = plasmodial surface anion channel blockers, osmotic lysis – cell-based, P. falciparum Indochina, OD700, 2 h, primary screen (AID 1155);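 note: lysis reports solute entry through the parasite surface anion channel PSAC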; settings: P. falciparum Indochina infected erythrocytes, higher = more signal, called active from +8 up or from −8 down
[5] = changes in parasitized red cell lysis, either direction – P. falciparum Indochina, OD700, 3 h, PSAC antagonist project, primary screen (AID 1156); settings: P. falciparum-infected erythrocytes, osmotic lysis, higher = more signal, called active from +8 up or from −8 down
[6] = plasmodial surface anion channel blockers, osmotic lysis – cell-based, P. falciparum Indochina, OD700, 18 h, primary screen (AID 1157); settings: P. falciparum Indochina infected erythrocytes, osmotic lysis OD700, 18 h; higher = more signal, called active from +8 up or from −8 down
[7] = S6 kinase pathway phospho-S6 level changes – cell-based, A549, cytoblot, luminescence, serum-stimulated, primary screen (AID 1158); settings: 5 h, higher = more signal;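 note: serum-stimulated A549 lung adenocarcinoma cells; signal is phosphorylated S6 detected by cytoblot immunostaining with HRP secondary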
[8] = molecular target: NADPH oxidase 2 (Homo sapiens) (UniProt P04839); assay: compounds shifting NOX2 Amplex Red fluorescence – cell-based, HEK293-NOX2, PMA-stimulated, NOX inhibitor project, primary screen (AID 1159); settings: 45 min, higher = more signal, called active from +8 up or from −8 down; note: test concentration not given here
Chain of NADPH oxidase 2 (Homo sapiens) (P04839 whole entry, looked up): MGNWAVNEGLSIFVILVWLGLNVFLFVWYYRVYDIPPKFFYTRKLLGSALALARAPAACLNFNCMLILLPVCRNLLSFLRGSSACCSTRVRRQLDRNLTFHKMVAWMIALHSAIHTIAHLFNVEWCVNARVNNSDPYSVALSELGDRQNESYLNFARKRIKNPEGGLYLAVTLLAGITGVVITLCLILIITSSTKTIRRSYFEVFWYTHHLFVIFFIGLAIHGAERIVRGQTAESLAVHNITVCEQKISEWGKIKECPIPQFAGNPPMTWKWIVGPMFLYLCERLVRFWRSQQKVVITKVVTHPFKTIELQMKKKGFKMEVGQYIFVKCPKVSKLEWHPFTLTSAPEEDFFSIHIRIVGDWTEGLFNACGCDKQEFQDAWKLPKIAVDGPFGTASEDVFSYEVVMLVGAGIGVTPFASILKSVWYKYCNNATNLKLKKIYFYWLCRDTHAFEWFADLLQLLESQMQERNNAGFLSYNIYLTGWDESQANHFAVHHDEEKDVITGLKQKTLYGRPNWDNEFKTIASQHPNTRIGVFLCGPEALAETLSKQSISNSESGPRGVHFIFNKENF

[9] = molecular target: NADPH oxidase 4 (Homo sapiens) (UniProt Q9NPH5); assay: compounds shifting NOX4 Amplex Red fluorescence – cell-based, HEK293-NOX4, tetracycline-induced, NOX inhibitor project, primary screen (AID 1160); settings: HEK293-NOX4, Amplex Red H2O2 fluorescence, 45 min; higher = more signal, called active from +8 up or from −8 down
Chain of NADPH oxidase 4 (Homo sapiens) (Q9NPH5 whole entry, looked up): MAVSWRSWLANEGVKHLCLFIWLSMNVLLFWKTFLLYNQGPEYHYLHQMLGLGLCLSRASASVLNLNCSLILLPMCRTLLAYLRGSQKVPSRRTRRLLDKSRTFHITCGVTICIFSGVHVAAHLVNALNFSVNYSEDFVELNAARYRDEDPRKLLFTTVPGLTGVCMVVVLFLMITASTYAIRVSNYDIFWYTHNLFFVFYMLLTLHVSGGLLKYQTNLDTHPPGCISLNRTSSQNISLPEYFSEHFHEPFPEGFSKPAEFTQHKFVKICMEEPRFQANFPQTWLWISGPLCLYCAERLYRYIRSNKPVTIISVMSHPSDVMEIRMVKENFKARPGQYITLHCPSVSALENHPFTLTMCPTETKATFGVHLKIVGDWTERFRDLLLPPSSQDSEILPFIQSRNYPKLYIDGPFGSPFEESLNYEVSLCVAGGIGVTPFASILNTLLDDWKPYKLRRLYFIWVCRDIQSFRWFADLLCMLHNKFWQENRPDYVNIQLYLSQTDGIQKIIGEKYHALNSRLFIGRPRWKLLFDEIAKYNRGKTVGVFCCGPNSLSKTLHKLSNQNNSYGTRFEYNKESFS

[10] = molecular target: NADPH oxidase 5 (Homo sapiens) (UniProt Q96PH1); assay: compounds shifting NOX5 Amplex Red fluorescence – cell-based, HEK293-NOX5, NOX inhibitor project, primary screen (AID 1161); settings: HEK293-NOX5, ionomycin, 45 min, higher = more signal
Chain of NADPH oxidase 5 (Homo sapiens) (Q96PH1 whole entry, looked up): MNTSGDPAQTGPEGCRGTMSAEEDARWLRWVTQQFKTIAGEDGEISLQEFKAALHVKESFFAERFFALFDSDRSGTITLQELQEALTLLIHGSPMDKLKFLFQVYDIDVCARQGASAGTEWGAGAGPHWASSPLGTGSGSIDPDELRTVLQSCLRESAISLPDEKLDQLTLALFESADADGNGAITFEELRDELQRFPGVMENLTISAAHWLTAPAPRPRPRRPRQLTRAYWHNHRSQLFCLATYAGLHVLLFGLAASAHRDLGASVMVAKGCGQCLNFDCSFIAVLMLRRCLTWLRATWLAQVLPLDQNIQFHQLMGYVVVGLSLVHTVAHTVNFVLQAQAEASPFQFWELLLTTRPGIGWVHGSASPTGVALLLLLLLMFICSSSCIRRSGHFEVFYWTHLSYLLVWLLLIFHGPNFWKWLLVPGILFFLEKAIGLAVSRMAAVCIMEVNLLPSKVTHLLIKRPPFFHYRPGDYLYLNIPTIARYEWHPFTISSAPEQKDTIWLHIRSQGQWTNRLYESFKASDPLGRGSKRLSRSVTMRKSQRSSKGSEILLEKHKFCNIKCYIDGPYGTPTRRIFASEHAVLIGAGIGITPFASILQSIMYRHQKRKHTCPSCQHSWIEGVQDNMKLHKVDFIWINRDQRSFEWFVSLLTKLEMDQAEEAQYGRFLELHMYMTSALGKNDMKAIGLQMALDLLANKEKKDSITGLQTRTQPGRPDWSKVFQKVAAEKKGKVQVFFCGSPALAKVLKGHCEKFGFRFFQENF

| SMILES | z-score [1] | composite z-score [2] | z-score [3] | z-score [4] | z-score [5] | z-score [6] | z-score [7] | z-score [8] | z-score [9] | z-score [10] |
| --- | --- | --- | --- | --- | --- | --- | --- | --- | --- | --- |
| COc1ccc(NN2C(C(O)c3ccc([N+](=O)[O-])cc3)C=CC3C(=O)N(C4CCCCC4)C(=O)C32)cc1 (stereo not given) | -0.256 (inactive) | 0.3 | 7.78 (inactive) | 1.11 (inactive) | -0.187 (inactive) | 0.708 (inactive) | -0.126 | -1.03 (inactive) | -2.3 (inactive) | -0.48 |
| COCC(=C=CC[C@H](O)c1ccccc1OCCO)C[C@H](O)c1cc(Cl)cc(Cl)c1O | -0.381 (inactive) | 0.233 | 7.9 (inactive) | 8.65 (active) | -9.18 (active) | 3.52 (inactive) | -0.539 | -5.19 (inactive) | -2.45 (inactive) | -3.1 |
| COc1ccc(C(=O)Nc2ccc(CN3C(=O)[C@@]4(O[C@@H](CC(=O)N5CCC[C@H]5CO)[C@H]([Si](C)(C)c5ccc(OC)cc5)[C@H]4C)c4ccccc43)cc2)cc1 | 0.482 (inactive) | 0.138 | 5.52 (inactive) | 1.06 (inactive) | 0.146 (inactive) | 0.77 (inactive) | 0.363 | 1.21 (inactive) | 1.23 (inactive) | 4.5 |
| CC(C)(C)OC(=O)CC[C@@]1(C(N)=O)N=C(c2ccc(OCCCO)cc2)O[C@@H]1c1ccccc1 | -0.795 (inactive) | 0.345 | 5.46 (inactive) | 0.431 (inactive) | 0.726 (inactive) | 0.299 (inactive) | -0.0683 | -0.414 (inactive) | 0.492 (inactive) | -0.0961 |
| C=CCNC(=O)[C@@H]1[C@H]2C(=O)O[C@H](c3ccccc3)[C@H](c3ccccc3)N2[C@H](c2ccc(OCCO)cc2)[C@@]12C(=O)Nc1ccc(C#Cc3ccc(OC)cc3)cc12 | 0.411 (inactive) | 0.498 | 3.18 (inactive) | 1.46 (inactive) | 0.931 (inactive) | 0.677 (inactive) | 0.278 | 1.04 (inactive) | -1.11 (inactive) | 0.959 |
| COC(=O)[C@@]1(Cc2ccc(OC)cc2)[C@H]2c3cc(C(=O)N(C)C)n(Cc4cccc5ccccc45)c3C[C@H]2CN1C(=O)c1ccccc1 | -1.27 (inactive) | 0.468 | 2.33 (inactive) | -0.206 (inactive) | 1.19 (inactive) | -1.39 (inactive) | 2.11 | -3.14 (inactive) | -1.83 (inactive) | -4.62 |
| NC(=O)[C@@H]1[C@H]2C(=O)O[C@H](c3ccccc3)[C@H](c3ccccc3)N2[C@H](c2ccc(O)cc2)[C@@]12C(=O)Nc1ccc(C#CC3(O)CCCCCC3)cc12 | -0.723 (inactive) | -0.0544 | 2.28 (inactive) | 0.912 (inactive) | 0.904 (inactive) | 0.812 (inactive) | -0.231 | 0.834 (inactive) | -0.258 (inactive) | -0.125 |
| CC(C)C(CO)N1C(=O)[C@@H]2[C@H]3C(=O)OCC=C[C@H]3OC23C=CCN(C(C)C)C(=O)[C@@H]13 (stereo not given in full) | 1.4 (inactive) | -0.146 | -0.237 (inactive) | 0.139 (inactive) | 0.333 (inactive) | 0.649 (inactive) | -0.1 | 0.834 (inactive) | 0.457 (inactive) | 1.23 |
| CN1C(=O)C2C=CC(C(O)Cc3ccccc3)N(Nc3ccccc3)C2C1=O (stereo not given) | -1.55 (inactive) | -0.0501 | 1.15 (inactive) | 0.872 (inactive) | 0.215 (inactive) | 0.9 (inactive) | -0.709 | -1.57 (inactive) | -4.77 (inactive) | -3.59 |
| CN(C)C(=O)[C@@]1(Cc2ccccc2)N=C(c2ccc(OCCCO)cc2)O[C@H]1c1ccccc1N=[N+]=[N-] | 0.89 (inactive) | 0.737 | 30.4 (active) | 27.4 (active) | 2.05 (inactive) | 7.06 (inactive) | 1.33 | -1.93 (inactive) | 0.891 (inactive) | -1.22 |
| COCCOC(=O)N1C(=O)[C@@]2(c3cc(C#CC4=CCCCC4)ccc31)[C@H](C(N)=O)[C@H]1C(=O)O[C@H](c3ccccc3)[C@H](c3ccccc3)N1[C@@H]2c1ccc(OCCO)cc1 | 0.102 (inactive) | -0.273 | 6.77 (inactive) | 3.03 (inactive) | 2.5 (inactive) | 1.96 (inactive) | 0.375 | 1.54 (inactive) | 1.41 (inactive) | 1.96 |
| CC(C)(C)OC(=O)CC[C@@]1(C(=O)NCC(O)CO)N=C(c2ccc(OCCCO)cc2)O[C@@H]1c1ccccc1N=[N+]=[N-] (stereo not given in full) | 1.99 (inactive) | 0.379 | 31.9 (active) | 28.4 (active) | 3.82 (inactive) | 7.71 (inactive) | 0.123 | -2.77 (inactive) | 1.03 (inactive) | -1.85 |
